What all share (design): scale not given: direction of the effect not stated beside the values
For assay [1], the target named is Protein translocase subunit SecA (Escherichia coli (strain K12)) (UniProt P10408). Description: Assay to Identify E. coli SecA ATPase Inhibitors. The assay is classed as functional. The note with it: 30 µM.
Assay [2] deals with T1, Ubiquitin-activating enzyme e1, putative (Leishmania donovani (strain BPK282A1)) (UniProt E9BSI1).
T1 sequence (whole entry): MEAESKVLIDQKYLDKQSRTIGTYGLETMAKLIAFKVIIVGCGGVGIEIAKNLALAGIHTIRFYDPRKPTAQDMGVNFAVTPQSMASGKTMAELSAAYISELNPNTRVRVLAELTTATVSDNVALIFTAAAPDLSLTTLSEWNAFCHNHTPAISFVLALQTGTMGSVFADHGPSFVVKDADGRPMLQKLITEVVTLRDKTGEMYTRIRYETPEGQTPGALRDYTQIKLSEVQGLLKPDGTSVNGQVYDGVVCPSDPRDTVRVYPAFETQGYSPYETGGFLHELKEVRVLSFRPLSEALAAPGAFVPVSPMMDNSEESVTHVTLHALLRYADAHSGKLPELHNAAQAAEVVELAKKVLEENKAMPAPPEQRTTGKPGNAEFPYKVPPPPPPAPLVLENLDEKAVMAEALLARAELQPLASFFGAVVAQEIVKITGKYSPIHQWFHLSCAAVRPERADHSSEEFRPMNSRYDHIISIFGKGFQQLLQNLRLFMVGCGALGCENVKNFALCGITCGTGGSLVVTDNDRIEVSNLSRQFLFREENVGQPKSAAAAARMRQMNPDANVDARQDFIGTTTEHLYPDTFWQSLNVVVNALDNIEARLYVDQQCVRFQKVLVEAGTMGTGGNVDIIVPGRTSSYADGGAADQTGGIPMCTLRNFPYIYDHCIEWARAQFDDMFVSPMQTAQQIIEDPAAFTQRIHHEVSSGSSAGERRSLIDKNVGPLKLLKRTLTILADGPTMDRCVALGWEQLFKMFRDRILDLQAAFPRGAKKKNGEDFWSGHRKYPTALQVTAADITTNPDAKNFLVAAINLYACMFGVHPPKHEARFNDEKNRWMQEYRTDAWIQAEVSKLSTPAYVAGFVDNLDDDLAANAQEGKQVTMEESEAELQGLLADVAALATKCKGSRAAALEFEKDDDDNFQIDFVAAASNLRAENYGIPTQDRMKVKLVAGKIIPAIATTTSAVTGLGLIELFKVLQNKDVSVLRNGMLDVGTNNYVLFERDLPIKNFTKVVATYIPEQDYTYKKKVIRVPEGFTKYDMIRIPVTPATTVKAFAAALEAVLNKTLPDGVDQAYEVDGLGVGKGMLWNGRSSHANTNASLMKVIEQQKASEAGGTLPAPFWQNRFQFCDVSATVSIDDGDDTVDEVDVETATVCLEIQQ
As to the kind of experiment: Leishmania donovani Ubiquitin Activating Enzyme (LdE1). In kind it is functional. The note with it: 30 µM.

In assay [3] the target is AMP-activated protein kinase, AMPK (Homo sapiens) (UniProt P54646+O43741+P54619+Q9UGJ0+Q9Y478+Q13131+Q9UGI9). As to the kind of experiment: AMP-dependent Kinase enzyme assay. An in vitro enzyme assay that detects ADP turnover that is directly proportional to AMPK activity. This uses naive AMPK that is activated during the assay with MK-8722. In kind it is functional. Conditions: 30 µM.

Assay [4] concerns the target Sialic acid-binding Ig-like lectin 9 (Homo sapiens) (UniProt Q9Y336). Description: Hs-Siglec9 ALPHAscreen SOP 20170721. The note with it: 10 µM.
The next assay concerns Trypanosoma cruzi. As to the kind of experiment: Trypanosoma cruzi phosphomannomutase and mannose-1-phosphate guanylyltransferase assay. The assay is classed as functional. The note with it: 10 µM.
Assay [5] addresses T2, Arginase-2, mitochondrial (Homo sapiens) (UniProt P78540).
T2 sequence (whole entry): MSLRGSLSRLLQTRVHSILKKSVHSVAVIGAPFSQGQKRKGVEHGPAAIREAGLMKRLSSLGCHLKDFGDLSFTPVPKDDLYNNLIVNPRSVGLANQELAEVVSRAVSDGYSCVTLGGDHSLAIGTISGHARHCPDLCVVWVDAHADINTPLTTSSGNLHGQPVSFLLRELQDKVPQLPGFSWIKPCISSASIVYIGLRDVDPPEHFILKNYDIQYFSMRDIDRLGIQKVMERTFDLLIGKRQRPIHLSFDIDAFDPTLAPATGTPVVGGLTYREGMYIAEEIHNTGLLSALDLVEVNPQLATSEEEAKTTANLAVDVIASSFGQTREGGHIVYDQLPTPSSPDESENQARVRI
Description: in vitro enzyme assay to detect the production of urea directly proportional to the activity of Arginase II. Further: in the data most compounds retested in dose-response had high values. The assay is classed as functional. Conditions: 33.3 µM.

Assay [6] has as its target T3, Proteasome subunit beta (Trypanosoma cruzi) (UniProt O96673).
T3 sequence (whole entry): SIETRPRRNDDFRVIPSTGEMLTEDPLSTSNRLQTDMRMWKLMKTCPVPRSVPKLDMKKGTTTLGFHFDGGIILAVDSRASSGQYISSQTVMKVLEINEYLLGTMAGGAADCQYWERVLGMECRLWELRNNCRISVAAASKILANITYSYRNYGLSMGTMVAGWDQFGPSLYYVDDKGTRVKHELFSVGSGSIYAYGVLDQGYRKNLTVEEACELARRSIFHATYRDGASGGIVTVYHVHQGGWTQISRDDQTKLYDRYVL
As to the kind of experiment: Trypanosoma cruzi proteasome chymotrypsin-like activity (TcProtChymo) assay. Further: in the data most compounds retested in dose-response had high values. The assay is classed as functional. The note with it: 9.37 µM.

The species named for another assay is Homo sapiens. Description: To identify inhibition of the IFN signalling (Jak-Stat) pathway via expression of an eGFP reporter gene under the control of an IFN-stimulated response element (ISRE) containing MxA promoter. Conditions: 30 µM. In kind it is functional. (In general: Reporter assays use an easily measured gene product as a stand-in for the process of interest.)

The target in assay [7] is T4, Tyrosyl-tRNA synthetase, putative (Trypanosoma cruzi (strain CL Brener)) (UniProt Q4DSP6).
T4 sequence (whole entry): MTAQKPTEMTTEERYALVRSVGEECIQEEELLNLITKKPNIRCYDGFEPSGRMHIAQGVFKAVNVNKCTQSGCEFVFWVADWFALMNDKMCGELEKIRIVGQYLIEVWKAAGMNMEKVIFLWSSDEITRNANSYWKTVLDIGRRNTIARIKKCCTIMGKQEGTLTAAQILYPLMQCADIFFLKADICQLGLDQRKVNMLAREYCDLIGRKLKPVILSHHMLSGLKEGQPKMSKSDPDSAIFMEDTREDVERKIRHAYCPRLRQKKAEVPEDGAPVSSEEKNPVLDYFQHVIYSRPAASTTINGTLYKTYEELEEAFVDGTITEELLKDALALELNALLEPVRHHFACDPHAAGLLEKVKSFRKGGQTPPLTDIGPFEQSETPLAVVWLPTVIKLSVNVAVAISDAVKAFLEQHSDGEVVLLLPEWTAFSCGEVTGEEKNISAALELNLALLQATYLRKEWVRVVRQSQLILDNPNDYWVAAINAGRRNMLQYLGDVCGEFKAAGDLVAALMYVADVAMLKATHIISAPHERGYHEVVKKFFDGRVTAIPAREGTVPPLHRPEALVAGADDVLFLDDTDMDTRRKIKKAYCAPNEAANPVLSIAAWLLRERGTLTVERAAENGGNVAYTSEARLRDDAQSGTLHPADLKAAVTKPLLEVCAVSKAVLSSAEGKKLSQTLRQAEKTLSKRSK
Description: Trypanosoma cruzi tyrosyl tRNA synthetase (TcYRS) _High Tyrosine SOP. Further: in the data most compounds retested in dose-response had high values. The assay is classed as functional. The note with it: 30 µM.

For assay [8], the target named is T4, Tyrosyl-tRNA synthetase, putative (Trypanosoma cruzi (strain CL Brener)). As to the kind of experiment: Trypanosoma cruzi tyrosyl tRNA synthetase (TcYRS) SOP. In kind it is functional. Conditions: 30 µM.
Assay [9] has as its target Chromo domain-containing protein 1 (Saccharomyces cerevisiae (strain ATCC 204508 / S288c) (Baker's yeast)) (UniProt P32657). Description: ScCHD-1 Enzyme Inhibition Assay. Further: in the data most compounds retested in dose-response had high values. In kind it is functional. Conditions: 30 µM.

Structures are written as SMILES. For some of these results: Measured potencies and affinities stand elsewhere.

Sequence of Chromo domain-containing protein 1 (Saccharomyces cerevisiae (strain ATCC 204508 / S288c) (Baker's yeast)) (P32657 whole entry, the tested form may be a part): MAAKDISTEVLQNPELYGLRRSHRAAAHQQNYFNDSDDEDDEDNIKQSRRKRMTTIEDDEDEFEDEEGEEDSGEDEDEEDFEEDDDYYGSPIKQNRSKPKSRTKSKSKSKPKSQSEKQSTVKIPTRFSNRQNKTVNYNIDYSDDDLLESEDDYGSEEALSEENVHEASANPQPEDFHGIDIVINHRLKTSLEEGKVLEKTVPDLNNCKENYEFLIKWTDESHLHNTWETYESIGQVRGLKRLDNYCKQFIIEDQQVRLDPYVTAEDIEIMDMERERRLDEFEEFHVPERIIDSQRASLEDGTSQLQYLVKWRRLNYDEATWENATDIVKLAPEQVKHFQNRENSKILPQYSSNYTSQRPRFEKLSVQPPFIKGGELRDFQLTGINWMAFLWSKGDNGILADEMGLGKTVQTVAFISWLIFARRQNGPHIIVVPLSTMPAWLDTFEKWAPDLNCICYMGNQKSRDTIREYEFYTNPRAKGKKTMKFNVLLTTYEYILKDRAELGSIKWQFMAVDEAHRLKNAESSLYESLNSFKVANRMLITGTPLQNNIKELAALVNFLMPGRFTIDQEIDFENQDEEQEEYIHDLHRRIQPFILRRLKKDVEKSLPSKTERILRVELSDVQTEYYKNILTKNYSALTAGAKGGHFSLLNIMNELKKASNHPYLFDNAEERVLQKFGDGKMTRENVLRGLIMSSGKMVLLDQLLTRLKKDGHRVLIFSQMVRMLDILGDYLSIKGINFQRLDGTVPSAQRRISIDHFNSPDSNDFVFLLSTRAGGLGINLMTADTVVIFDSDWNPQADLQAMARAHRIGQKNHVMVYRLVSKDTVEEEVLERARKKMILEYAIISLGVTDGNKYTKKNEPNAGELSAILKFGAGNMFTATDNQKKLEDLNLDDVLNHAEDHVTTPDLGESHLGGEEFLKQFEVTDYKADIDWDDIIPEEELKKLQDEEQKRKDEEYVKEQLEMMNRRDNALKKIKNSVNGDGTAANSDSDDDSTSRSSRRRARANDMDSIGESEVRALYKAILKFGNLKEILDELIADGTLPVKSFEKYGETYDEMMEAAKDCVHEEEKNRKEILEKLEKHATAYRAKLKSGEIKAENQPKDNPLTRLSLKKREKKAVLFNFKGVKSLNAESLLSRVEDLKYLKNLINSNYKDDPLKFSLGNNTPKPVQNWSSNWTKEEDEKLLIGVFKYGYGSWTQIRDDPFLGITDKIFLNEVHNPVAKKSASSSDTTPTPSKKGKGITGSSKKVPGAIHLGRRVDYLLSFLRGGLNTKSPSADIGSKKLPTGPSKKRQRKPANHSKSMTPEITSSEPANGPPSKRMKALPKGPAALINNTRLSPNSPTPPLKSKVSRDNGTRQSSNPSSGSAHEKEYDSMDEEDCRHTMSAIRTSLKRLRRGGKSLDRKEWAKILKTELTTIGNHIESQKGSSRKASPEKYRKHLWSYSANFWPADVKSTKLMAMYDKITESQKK
Sequence of Protein translocase subunit SecA (Escherichia coli (strain K12)) (P10408 whole entry): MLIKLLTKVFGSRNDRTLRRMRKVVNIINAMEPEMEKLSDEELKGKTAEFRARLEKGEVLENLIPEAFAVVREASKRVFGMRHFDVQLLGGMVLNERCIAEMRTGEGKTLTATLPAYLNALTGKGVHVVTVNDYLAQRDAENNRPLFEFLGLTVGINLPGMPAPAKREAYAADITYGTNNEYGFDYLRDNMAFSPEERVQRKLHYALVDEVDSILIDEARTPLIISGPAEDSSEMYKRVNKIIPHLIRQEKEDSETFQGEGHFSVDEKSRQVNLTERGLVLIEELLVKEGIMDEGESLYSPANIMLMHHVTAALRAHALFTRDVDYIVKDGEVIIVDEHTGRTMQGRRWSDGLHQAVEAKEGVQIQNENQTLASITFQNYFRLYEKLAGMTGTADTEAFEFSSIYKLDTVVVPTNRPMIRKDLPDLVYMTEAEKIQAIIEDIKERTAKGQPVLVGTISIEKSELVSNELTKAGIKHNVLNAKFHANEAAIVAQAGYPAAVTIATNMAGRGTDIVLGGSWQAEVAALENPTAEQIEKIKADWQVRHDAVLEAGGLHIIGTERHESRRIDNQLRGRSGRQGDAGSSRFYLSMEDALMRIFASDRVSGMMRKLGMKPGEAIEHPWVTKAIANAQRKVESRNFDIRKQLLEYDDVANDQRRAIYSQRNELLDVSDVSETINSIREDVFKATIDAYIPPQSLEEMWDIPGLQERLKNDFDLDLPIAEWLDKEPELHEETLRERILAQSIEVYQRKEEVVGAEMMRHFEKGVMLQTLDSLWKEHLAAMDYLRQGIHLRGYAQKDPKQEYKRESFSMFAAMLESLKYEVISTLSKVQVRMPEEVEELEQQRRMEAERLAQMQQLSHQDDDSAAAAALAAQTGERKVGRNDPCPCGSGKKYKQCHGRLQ
Sequence of Sialic acid-binding Ig-like lectin 9 (Homo sapiens) (Q9Y336 whole entry): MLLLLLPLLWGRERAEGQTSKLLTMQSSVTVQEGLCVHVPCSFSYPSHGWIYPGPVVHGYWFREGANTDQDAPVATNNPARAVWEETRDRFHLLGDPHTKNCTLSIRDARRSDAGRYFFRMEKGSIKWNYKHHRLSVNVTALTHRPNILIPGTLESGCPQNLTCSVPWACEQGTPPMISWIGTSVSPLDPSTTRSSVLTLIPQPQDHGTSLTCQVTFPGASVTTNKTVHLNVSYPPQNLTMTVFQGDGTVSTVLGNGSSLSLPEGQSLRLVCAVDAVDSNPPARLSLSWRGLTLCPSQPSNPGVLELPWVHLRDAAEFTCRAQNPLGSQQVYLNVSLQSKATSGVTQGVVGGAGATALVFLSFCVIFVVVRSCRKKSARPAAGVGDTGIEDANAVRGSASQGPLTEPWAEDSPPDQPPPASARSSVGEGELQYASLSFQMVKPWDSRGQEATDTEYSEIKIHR

On to `CNC(=O)C1CCN(C(=O)CCn2cccn2)CC1`, for which the Percent Effect in assay [1] is -7.35%; in [2], 13.5%; in assay [3], 2.1%; in assay [4], 7.36%; in the assay with Trypanosoma cruzi, -4.92%; in assay [5], 5.73%. Moreover, the Percent Effect is -1.44% in assay [6]; 19.3% in the assay listed under Homo sapiens; -0.99% in assay [7]; -1.22% in assay [8]; 6.84% in [9].
`CCn1ccc(C(=O)NCCCN2CCOCC2)n1`: the Percent Effect is -1.56% in [1]; 5.2% in assay [2]; -2.13% in assay [3]; 4.7% in [4]; -0.492% with Trypanosoma cruzi; -2.76% in assay [5]. In addition, the Percent Effect stood at 22% in assay [6]; 4.11% in the assay listed under Homo sapiens; 7.53% in assay [7]; 13.6% in [8]; 0.597% in [9].
Take `COc1ccnc(N2CCN(CC(=O)N3CCOCC3)CC2)n1`: the Percent Effect in assay [1] was -3.7%; in assay [2] it was 18.4%; in assay [3], 3.44%; in assay [4], -1.28%; in the assay on Trypanosoma cruzi, -0.28%; in assay [5] it was -5.04%. Also, the Percent Effect is 8.54% in assay [6]; -2.03% in the assay filed under Homo sapiens; 8.37% in assay [7]; 18.5% in [8]; -6.56% in assay [9].
With `Cn1cc(C(=O)NCC2CCN(C(=O)NCC(F)(F)F)CC2)cn1`, the Percent Effect in [1] was -2.53%; in assay [2], 16.5%; in [3], -6.78%; in assay [4], 1.59%; in the assay on Trypanosoma cruzi, -0.308%; in [5], 0.645%. For the same compound, the Percent Effect in assay [6] was 11%; in the assay listed under Homo sapiens, 16%; in assay [7], 8.33%; in assay [8] it was 12.7%; in [9], -22.3%.
For the compound `CCc1c(C(=O)NC2CCS(=O)(=O)C2)cnn1-c1ccc(F)cc1` (stereo unspecified), the Percent Effect is -2.17% in assay [1]; 15.2% in assay [2]; -2.59% in [3]; -6.54% in assay [4]; 8.21% in the assay with Trypanosoma cruzi; 1.9% in [5]. The Percent Effect was 7.29% in assay [6]; -14.4% in the assay listed under Homo sapiens; 7.39% in assay [7]; 21.5% in [8]; -5.38% in assay [9].
In the case of `CC(COc1ccccc1)NCc1nc(-c2cccnc2)no1` (stereo unspecified), the Percent Effect was -2.6% in assay [1]; 6.94% in assay [2]; -4.69% in [3]; 0.164% in assay [4]; 1.85% in the assay on Trypanosoma cruzi; 3.09% in assay [5]. Also, the Percent Effect in assay [6] is 6.14%; in the assay filed under Homo sapiens it was 5.92%; in assay [7], 3.16%; in [8] it was 10.3%; in assay [9] it was -2.08%.
In the case of `Cc1nc[nH]c1CN(C)CC1CCCN(CCc2ccc(Cl)cc2)C1` (stereo unspecified), the Percent Effect is 0.978% in assay [1]; -5.48% in [2]; 4.19% in assay [3]; 6.4% in [4]; 4.11% with Trypanosoma cruzi; 10.4% in assay [5]. Further, the Percent Effect in assay [6] was 5.32%; in the assay listed under Homo sapiens, 61.3%; in [7], 9.68%; in [8], 2.5%; in assay [9], -4.79%.
Take `O=C(c1ccsc1)N1CCOC2(CCN(Cc3cccnc3)CC2)C1`: the Percent Effect in assay [1] was -1.61%; in assay [2], -2.67%; in assay [3], 3.67%; in assay [4], 7.65%; with Trypanosoma cruzi, 0.579%; in assay [5], -3.4%. Moreover, the Percent Effect in assay [6] was 8.38%; in the assay filed under Homo sapiens, -17%; in [7], 3.12%; in assay [8], 5%; in assay [9], -6.25%.
For the compound `COCC(=O)N1CCO[C@H]2[C@H](OC)CC[C@@H]21`, the Percent Effect in [1] was -6.12%; in assay [2], 5.41%; in assay [3] it was 1.82%; in assay [4] it was -0.654%; in the assay with Trypanosoma cruzi, -4.79%; in assay [5], 4.78%. For the same compound, the Percent Effect in [6] was found to be 21.8%; in the assay filed under Homo sapiens, 9.88%; in assay [7], 1.08%; in assay [8], 5.13%; in [9], 1.01%.
On to `CCN(CCn1cccn1)Cc1nc(-c2ccccc2F)oc1C`, for which the Percent Effect in assay [1] is -1.08%; in [2] it was -6.94%; in assay [3], -5.26%; in assay [4], -5.94%; in the assay on Trypanosoma cruzi it was -0.68%; in [5], -0.883%. In addition, the Percent Effect in assay [6] was 5.61%; in the assay listed under Homo sapiens, 7.62%; in assay [7] it was 1.05%; in assay [8] it was 0%; in assay [9], 2.51%.
For the compound `Cc1ncsc1CCC(=O)NCc1cc2n(n1)CCN(C(=O)N(C)C)C2`, the Percent Effect in assay [1] was -0.664%; in [2] it was 1.39%; in assay [3] it was -1.68%; in assay [4], -4.18%; in the assay with Trypanosoma cruzi, -4.96%; in assay [5] it was 3.97%. In addition, the Percent Effect was 15.3% in assay [6]; 6.29% in the assay listed under Homo sapiens; 3.16% in [7]; 2.56% in assay [8]; -1.68% in assay [9].

These data come from ChEMBL document CHEMBL3988442, “University of Dundee, Small-Polar-MMV Screening Library” (2021).
